From PubChem BioAssay
This excerpt belongs to a sample that is enriched for hits.
Tg IFNy HTS: inhibitors of Toxoplasma gondii growth with IFN-gamma; Toxoplasma gondii growth in IFN-gamma-treated host cells; active compounds read low; activity change, negative = inhibition, % (test concentration not listed); hit rate 3.8% among 69,000; in the data active = activity change below about -70%, passing the limit was not always enough;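 note: host cells are HeLa cells infected with Toxoplasma gondii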
Starred values were filed as active, the others as inactive; i = inactive; ! = a repeat was not active.

SMILES	Tg IFNy HTS
Cc1ccc(-c2cnc(NC(=O)Cn3c(C)nc4ccccc4c3=O)n2C)cc1C	-62
CCCCOc1ccc(CC(=O)NO)cc1	-100*!
COc1ccc(-c2nc(C)c(CCNS(=O)(=O)c3ccc4ccccc4c3)s2)cc1OC	-29
Cc1nc(-c2cn(C(C)C)c3ncccc23)sc1C(=O)N1CCC2(CC1)OCCO2	-67
CN1CC(=O)N(c2ccsc2)CC12CCN(CC(=O)O)C2 (centres undefined)	3
CCN1c2cc(C)ccc2-n2cccc2C12CCN(C(=O)Nc1ccc(OC)c(OC)c1)CC2	-31
COc1ccc(-c2ccccc2[C@@H]2[C@@H](C#N)N(C(=O)NC3CCCCC3)[C@H]2CO)cc1	6
CCN1c2cc(C)ccc2-n2cccc2C12CCN(C(=O)Nc1ccc(C)cc1)CC2	-75*
O=C(NCCc1csc(-c2ccccc2)n1)[C@H]1CSCN1C(=O)c1cccc(F)c1	4
COc1ccc(C(=O)Nc2ccc(-c3nc(Cn4cc(C)cn4)c(C)o3)cc2)cc1F	34
O=C1c2c(O)ccc(O)c2C(=O)c2c(NCCNCCO)ccc(NCCNCCO)c21	-88*
Cc1ccccc1NC(=O)CC(=O)N(C)Cc1n[nH]c2c1CCCC2	-46
Cc1ccc(NC(=O)N2CCC3(CCC(C(=O)NCC4CC4)O3)C(C)C2)cc1 (centres undefined)	49
CC(C)CN1C(=O)CCc2cc(NS(=O)(=O)c3ccccc3Cl)ccc21	9
Cc1cc(C)n(Cc2nc(-c3ccc(NC(=O)c4cc(F)cc(F)c4)cc3)oc2C)n1	-32
CC[C@@H]1C(=O)N(C)c2cnc(Nc3ccc(C(=O)NC4CCC(N5CCN(CC6CC6)CC5)CC4)cc3OC)nc2N1C(C)C (some centres undefined)	-68
COc1cccc(-c2cccc(CN(C)Cc3cc(C)[nH]n3)c2)c1	-82*
O=C(Cn1c(=O)ccc2cc(S(=O)(=O)N3CCCC3)ccc21)Nc1ccc(OC(F)(F)F)cc1	-36
CCCCCC(=O)c1sc(Cl)c(Cl)c1Cl	-42
c1ccc2sc(CCc3nc4ccccc4s3)nc2c1	324
COc1ccc(-c2cn(CC[C@@H]3CC[C@@H](NC(=O)c4cnccn4)[C@H](CO)O3)nn2)cc1	-14
Fc1cnc(N2CCCC3(CC(Oc4cccnc4)CO3)C2)nc1 (centres undefined)	19
COc1ncccc1-c1cccc(-c2nnc(C)s2)c1	-94*
COCCN1CCO[C@H]2CN(C(=O)COc3ccccc3)CC[C@@H]2C1	-2
Cc1ccc(C(=O)c2cc(O)c(O)c([N+](=O)[O-])c2)cc1	-80*!
SMILES	Tg IFNy HTS
Clc1ccc(-c2nc(NC3CCN(Cc4ccccc4)CC3)c3ccccc3n2)cc1	-65
O=c1cc(-c2ccccc2)oc2cc(O)c(O)c(O)c12	-77*!
O=C(c1ccc(F)cc1)N1C[C@H]2CN(c3ncccn3)C[C@@H]2C1	19
Cc1nn(-c2ccccc2)c2sc(C(=O)N3CCCC(N)CC3)cc12 (centres undefined)	-25
COC(=O)CN1C(=O)N(CCc2ccccc2)C2(CCN(Cc3ccc4c(c3)OCCO4)CC2)C1=O	-9
COc1ccc(S(=O)(=O)Nc2ccc3c(c2)CCC(=O)N3CC(C)C)cc1	30
CCOCC12CCCOC1CCN(Cc1cccs1)C2 (centres undefined)	-32
O=C(NCc1cnn2ccccc12)c1ccccc1C1CCNC1 (centres undefined)	2
FC(F)(F)c1ccccc1-n1ccnc1	18
COc1cc2nccc(Oc3ccc(NC(=O)C4(C(=O)Nc5ccc(F)cc5)CC4)cc3)c2cc1OC	-91*
CC(C)(C)C(=O)N1CCN(c2cccc(Cl)c2)CC1	-44
N#CCN1C(=O)CC2(CCN(c3ncc(F)cn3)CC2)c2ccccc21	-10
Cc1ccc2[nH]cc(CCN3CC(C(=O)Nc4nnc(C(C)(C)C)s4)CC3=O)c2c1 (centres undefined)	134
CC(=O)[C@H]1CCC2C3CCC4=CC(=O)CC[C@]4(C)C3[C@H](OC(=O)CCC(=O)O)C[C@@]21C (some centres undefined)	9
COc1ccc(C(=O)NCCc2sc(-c3cccc(C)c3)nc2C)cc1	224
CCCC(C)C(=O)Nc1ccc(C)c(C)c1 (centres undefined)	17
COCCc1nnc(NS(=O)(=O)c2ccc3c(c2)n(C)c(=O)n3C)s1	10
Nc1ncnc2nc[nH]c12	6
C[C@@H]1CN([C@@H](C)CO)C(=O)CCCn2nncc2CO[C@H]1CN(C)C(=O)Nc1ccccc1C(F)(F)F	39
COC(=O)c1sc(SC)c(S(=O)(=O)c2ccc(Cl)cc2)c1C	-6
CCCn1cc(C(=O)N2Cc3cnn(CCO)c3C2)c(C)n1	112
O=C(c1ccccn1)N1CC[C@@]2(C1)C(=O)NC[C@H]2COc1ccccn1	-15
COc1cc2nc(-c3ccccc3)nc(N3CCCC3)c2cc1OC	-9
COc1ccc(-c2cc(C(F)(F)F)n3nc(-c4cccs4)cc3n2)cc1	-51
CN(C)C(=O)C1(Cc2ccc(-c3cccnc3)cc2)CCN(C(=O)c2n[nH]c(=O)[nH]2)C1 (centres undefined)	-8
SMILES	Tg IFNy HTS
C[C@@H]1CCCCO[C@@H](CN(C)Cc2ccncc2)[C@H](C)CN([C@@H](C)CO)C(=O)c2cc(NC(=O)Cc3ccccc3)ccc2O1	120
CCS(=O)(=O)N1CCC2(CC1)CC(OCC1CCOCC1)CO2 (centres undefined)	10
COCC#Cc1ccc2c(c1)O[C@@H](CN(C)C(=O)C1CCOCC1)[C@H](C)CN([C@@H](C)CO)S2(=O)=O	-12
COc1cccc(-c2ccc3c(c2)CCCN3C(C)=O)c1OC	36
COc1cccc(C(=O)NCCc2csc(-c3ccc(F)cc3)n2)c1	-68
Cc1ccc(CNC(=O)c2nnn(Cc3nc(-c4ccc(C)cc4)oc3C)c2C)cc1	-94*
NC(=O)COc1ccc(CN2CC[C@@]3(O)CCCC[C@H]3C2)cc1Cl	-32
Cc1ccc(NC(=O)NC(=O)c2c(C)noc2-c2snnc2C)cc1	-107*
Clc1ccc(Nc2nc3nonc3nc2Nc2ccc(Cl)cc2)cc1	-103*
Cc1ccccc1-c1ccc([C@H]2[C@H](CO)N3CCCCN(S(=O)(=O)Cc4ccccc4)C[C@@H]23)cc1	-47
CCOc1cccc(C2c3[nH]c4ccccc4c3CCN2C(=O)c2cccc(F)c2)c1 (centres undefined)	-123*
O=C(NCCCc1ccccc1)c1nc(Nc2ccccc2)c2ccccc2n1	-46
CC(Cc1cccs1)NC(=O)Cn1ccc2ccc(F)cc21 (centres undefined)	13
COc1ccc(-c2nc(C)c(CCNC(=O)C(=O)Nc3cccc(Cl)c3)s2)cc1OC	i
Cc1ccc(NC(=O)Nc2ccc(OCc3ccccc3)cc2)cc1NS(C)(=O)=O	-46
CCc1cc(C(F)(F)F)c2c(C3CCN(C(=O)c4cc(C(C)C)[nH]n4)CC3)noc2n1	-76*
